Test [1] in a line: reduced mouse 2C T cell binding to pMHC/ICAM-1 vesicles – MLPCN validation set, flow cytometry, LFA-1/ICAM-1 modulator project, pilot screen (AID 2523;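 active = response below a set limit, under 55% cells CD8-positive and vesicle-bound, and CD8 cells' 90th-percentile brightness under 279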;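 as to vesicle binding response: mean PE anti-B7-1 fluorescence of CD8+ cells relative to row control; 100% = QL9-loaded vesicles with DMSO vehicle in the same plate row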). Particulars: 2C mouse CD8+ T cells, at 7 µM, stronger effect = lower value; double positive events: measured here: CD8+/vesicle+ event percentage.
Test [2] addresses Integrin beta-1 (Homo sapiens) + Integrin alpha-4 (Homo sapiens) (UniProt P13612+P05556). The experiment in a line: alpha4beta1 integrin LIBS antibody binding reduction – U937 cells, HUTS-21 mAb, flow cytometry, validation set, VLA-4 allosteric modulator project, pilot screen (AID 2674;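 active = inhibition above 50%, about 3 SD of the validation set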;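 also: antibody binding induced by the VLA-4 ligand LDV present at three times its Kd; 0% = LDV ligand with antibody and no compound and 100% = antibody without LDV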). Particulars: HUTS-21 LIBS mAb binding, at 6.7 µM, stronger effect = higher value, binding induced by LDV ligand.

A short description of test [3]: calorie-restriction mimetic ROS inhibitors, yeast – validation compound set, pilot screen (AID 2706;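 active = superoxide response below 65% of plate, a cut near 3 SD across the whole screen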;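 also: yeast exposed to compound for one week at 30 degrees C before staining; 100% = mean of all compound wells on the same plate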). Particulars: S. cerevisiae aging, superoxide DHE fluorescence; at 10 µM, stronger effect = lower value.
Test [4] concerns the target Beta-adrenergic receptor kinase 1 (Homo sapiens) (UniProt P25098). The experiment in a line: GRK2 binders displacing RNA aptamer, biochemical, validation, human GRK2, bead flow cytometry (AID 488806;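 active = aptamer binding inhibition above 30%, about 3 SD of noise from non-fluorescent compounds; inactive = inhibition at or below 30%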). Particulars: bead-bound GRK2, FAM-aptamer displacement, at 10 µM, stronger effect = higher value.
The target in test [5] is Beta-2 adrenergic receptor (Homo sapiens) (UniProt P07550). The experiment in a line: agonist-induced loss of surface beta2AR – cell-based, FAP fluorogen, flow cytometry, validation set, pilot screen (AID 504459).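 Also: agonist-driven loss of surface beta2AR via internalization measured by FAP dye flow cytometry.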 Particulars: Am2.2-beta2AR cells, at 10 µM, stronger effect = higher value.
The target of test [6] is AP-2 complex subunit beta (Homo sapiens) (UniProt P63010). The experiment in a line: beta-arrestin/AP2 interaction blockers – biochemical, validation set, GST-AP2 beads, flow cytometry, pilot screen (AID 504541;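 active = inhibition above 54%, about 3 SD of non-fluorescent compounds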;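 also: AP2 carries R879A mutation and is captured from E. coli lysate; bead-bound FITC arrestin peptide fluorescence measuring arrestin peptide binding to AP2; 0% = DMSO wells and 100% = excess unlabeled arrestin peptide control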). Particulars: FITC arrestin peptide, at 10 µM, stronger effect = higher value, AP2 beta2 appendage fragment, R879A mutant.
A short description of test [7]: cytosolic pH regulators acting via V-ATPase – S. cerevisiae, pHLuorin, HTS validation (AID 504600; in the data active = response above about 15%;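 also: plate controls were DMSO for no effect and reference compound for full effect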). Particulars: V-ATPase proton transport, at 10 µM, stronger effect = higher value.
In test [8] the test system is anti-desmoglein-3 scFv antibody binding to human DSG3. The experiment in a line: blockers of pathogenic pemphigus antibody–desmoglein-3 binding – biochemical, validation compound set, bead-based, flow cytometry, pilot screen (AID 588368;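 active = binding below the plate cutoff, the plate median minus 3 SD, with a reading above zero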;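 also: signal is the median channel fluorescence of bead-bound GFP antibody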). Conditions: Protein G beads, DSG3-Fc, scFv-GFP binding, at 10 µM, stronger effect = lower value.
Test [9] in a line: Nile Red efflux blockade in pump-expressing yeast – validation compound set, multiplex, phenotypic, pilot screen (AID 588506;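 active = efflux inhibition above 0.42, the validation set average plus 4 SD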;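 also: Nile Red retained in cells so higher fluorescence means more efflux inhibition; 0 = negative control wells and 1 = enniatin B 25 µM full block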). Conditions: S. cerevisiae pump-expressing triplex, Nile Red efflux flow cytometry; at 10 µM; stronger effect = higher value; the pumps come from Candida albicans.
Test [10] addresses ATP-binding cassette sub-family B member 6 (Homo sapiens) (UniProt Q9NP58). In words: blockers of ABCB6-driven porphyrin uptake – K562-ABCB6 cells, flow cytometry, validation set, pilot screen (AID 588550;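 active = inhibition above the screen-wide mean plus 3 SD, about 51%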;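 also: 0% = DMSO wells and 100% = benzethonium chloride 70 µM positive control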). Conditions: K562-ABCB6 porphyrin accumulation, 1 h, at 10 µM, stronger effect = higher value.
A short description of test [11]: AML differentiation inducers, ER-HoxA9 marrow cells – cell-based, GFP/MAC1 double positive, flow cytometry, validation set, primary screen (AID 588685;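 active = differentiation response of at least 50%, scaled between solvent and reference control, from cells with both markers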;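 also: compound exposure lasts four days before antibody staining and flow analysis; 0% = DMSO wells and 100% = 5 µM fulvestrant positive control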). Conditions: stronger effect = higher value, normalized: vehicle 0, fulvestrant 100.

Activity calls are given as the source filed them.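 The calls were made as follows, unless noted: active = percent response above 42, roughly 3 SD of non-fluorescent test compounds; inactive = the rest.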

AP-2 complex subunit beta (Homo sapiens), sequence (P63010 whole entry, looked up, the tested form may be a part, one chain of several): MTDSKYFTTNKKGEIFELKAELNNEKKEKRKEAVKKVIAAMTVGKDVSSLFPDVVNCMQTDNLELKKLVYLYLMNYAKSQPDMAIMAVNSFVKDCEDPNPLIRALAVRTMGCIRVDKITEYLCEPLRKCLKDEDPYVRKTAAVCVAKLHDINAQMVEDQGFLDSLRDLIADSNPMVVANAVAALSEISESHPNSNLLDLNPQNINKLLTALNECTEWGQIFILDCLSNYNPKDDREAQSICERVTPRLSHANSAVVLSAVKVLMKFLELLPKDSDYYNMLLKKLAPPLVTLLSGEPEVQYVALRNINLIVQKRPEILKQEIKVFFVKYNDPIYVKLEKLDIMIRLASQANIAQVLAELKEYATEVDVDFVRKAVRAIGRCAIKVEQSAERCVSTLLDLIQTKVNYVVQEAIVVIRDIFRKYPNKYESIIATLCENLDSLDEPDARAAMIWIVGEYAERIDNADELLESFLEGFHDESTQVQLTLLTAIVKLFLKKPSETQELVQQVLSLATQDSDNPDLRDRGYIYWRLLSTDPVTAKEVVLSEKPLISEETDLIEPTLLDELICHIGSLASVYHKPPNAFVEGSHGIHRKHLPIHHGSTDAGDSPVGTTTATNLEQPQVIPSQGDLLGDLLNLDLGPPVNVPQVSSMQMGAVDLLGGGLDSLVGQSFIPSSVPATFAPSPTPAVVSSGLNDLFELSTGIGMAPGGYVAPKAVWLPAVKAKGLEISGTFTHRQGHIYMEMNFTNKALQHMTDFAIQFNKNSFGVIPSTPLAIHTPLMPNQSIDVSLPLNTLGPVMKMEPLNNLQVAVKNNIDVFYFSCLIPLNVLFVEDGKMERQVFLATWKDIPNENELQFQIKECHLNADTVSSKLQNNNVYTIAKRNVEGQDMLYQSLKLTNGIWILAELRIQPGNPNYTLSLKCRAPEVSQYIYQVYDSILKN
Beta-2 adrenergic receptor (Homo sapiens), sequence (P07550 whole entry, looked up): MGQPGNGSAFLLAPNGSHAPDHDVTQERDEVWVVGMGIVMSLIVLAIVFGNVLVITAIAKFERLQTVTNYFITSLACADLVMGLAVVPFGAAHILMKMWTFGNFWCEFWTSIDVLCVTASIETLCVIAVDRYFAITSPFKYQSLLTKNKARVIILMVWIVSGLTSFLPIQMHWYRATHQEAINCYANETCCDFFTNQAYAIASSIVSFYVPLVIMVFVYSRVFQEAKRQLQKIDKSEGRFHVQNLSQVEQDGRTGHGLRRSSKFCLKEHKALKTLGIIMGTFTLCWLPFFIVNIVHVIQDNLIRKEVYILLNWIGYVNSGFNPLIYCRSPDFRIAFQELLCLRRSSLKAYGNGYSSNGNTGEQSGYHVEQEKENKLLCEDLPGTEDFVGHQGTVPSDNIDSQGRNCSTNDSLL
Beta-adrenergic receptor kinase 1 (Homo sapiens), sequence (P25098 whole entry, looked up): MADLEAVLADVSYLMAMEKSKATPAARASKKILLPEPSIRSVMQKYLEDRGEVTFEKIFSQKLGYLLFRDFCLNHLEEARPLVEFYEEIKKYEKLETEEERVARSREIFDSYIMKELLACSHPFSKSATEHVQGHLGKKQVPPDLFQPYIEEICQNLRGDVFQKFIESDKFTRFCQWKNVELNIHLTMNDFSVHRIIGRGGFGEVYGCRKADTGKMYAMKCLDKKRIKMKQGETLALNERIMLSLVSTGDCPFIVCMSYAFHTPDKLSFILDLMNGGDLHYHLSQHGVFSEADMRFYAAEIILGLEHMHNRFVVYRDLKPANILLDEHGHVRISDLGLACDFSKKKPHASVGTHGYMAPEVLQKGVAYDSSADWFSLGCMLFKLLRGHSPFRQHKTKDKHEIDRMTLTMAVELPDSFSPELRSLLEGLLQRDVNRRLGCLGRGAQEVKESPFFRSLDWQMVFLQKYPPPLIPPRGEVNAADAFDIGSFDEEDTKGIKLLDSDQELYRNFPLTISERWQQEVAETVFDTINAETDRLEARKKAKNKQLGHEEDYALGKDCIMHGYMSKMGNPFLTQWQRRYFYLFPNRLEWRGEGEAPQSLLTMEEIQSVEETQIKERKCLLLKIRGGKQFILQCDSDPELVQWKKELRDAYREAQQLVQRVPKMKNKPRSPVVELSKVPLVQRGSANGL
Integrin beta-1 (Homo sapiens) + Integrin alpha-4 (Homo sapiens), sequence (P05556 whole entry, looked up): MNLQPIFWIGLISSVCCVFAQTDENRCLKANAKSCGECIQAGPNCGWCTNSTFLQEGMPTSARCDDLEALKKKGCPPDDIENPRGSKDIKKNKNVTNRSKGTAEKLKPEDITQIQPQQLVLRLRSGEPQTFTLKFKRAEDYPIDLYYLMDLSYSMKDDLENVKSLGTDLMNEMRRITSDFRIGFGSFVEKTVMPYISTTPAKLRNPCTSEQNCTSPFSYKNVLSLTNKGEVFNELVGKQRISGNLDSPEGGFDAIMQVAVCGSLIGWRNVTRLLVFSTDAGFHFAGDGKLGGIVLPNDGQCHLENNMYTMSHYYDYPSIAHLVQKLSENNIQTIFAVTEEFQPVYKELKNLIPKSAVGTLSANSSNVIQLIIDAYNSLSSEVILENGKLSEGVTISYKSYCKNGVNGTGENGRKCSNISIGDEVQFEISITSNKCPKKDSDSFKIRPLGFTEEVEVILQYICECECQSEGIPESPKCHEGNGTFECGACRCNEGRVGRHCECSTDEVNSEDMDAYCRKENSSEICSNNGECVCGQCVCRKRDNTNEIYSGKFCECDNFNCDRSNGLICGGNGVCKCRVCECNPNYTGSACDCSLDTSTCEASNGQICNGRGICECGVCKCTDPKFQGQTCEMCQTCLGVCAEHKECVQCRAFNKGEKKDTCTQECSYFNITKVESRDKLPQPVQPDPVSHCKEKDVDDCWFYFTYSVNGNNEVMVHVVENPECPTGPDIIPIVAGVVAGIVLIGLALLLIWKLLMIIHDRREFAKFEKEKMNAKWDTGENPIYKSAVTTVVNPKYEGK
Integrin beta-1 (Homo sapiens) + Integrin alpha-4 (Homo sapiens), sequence (P13612 whole entry, looked up): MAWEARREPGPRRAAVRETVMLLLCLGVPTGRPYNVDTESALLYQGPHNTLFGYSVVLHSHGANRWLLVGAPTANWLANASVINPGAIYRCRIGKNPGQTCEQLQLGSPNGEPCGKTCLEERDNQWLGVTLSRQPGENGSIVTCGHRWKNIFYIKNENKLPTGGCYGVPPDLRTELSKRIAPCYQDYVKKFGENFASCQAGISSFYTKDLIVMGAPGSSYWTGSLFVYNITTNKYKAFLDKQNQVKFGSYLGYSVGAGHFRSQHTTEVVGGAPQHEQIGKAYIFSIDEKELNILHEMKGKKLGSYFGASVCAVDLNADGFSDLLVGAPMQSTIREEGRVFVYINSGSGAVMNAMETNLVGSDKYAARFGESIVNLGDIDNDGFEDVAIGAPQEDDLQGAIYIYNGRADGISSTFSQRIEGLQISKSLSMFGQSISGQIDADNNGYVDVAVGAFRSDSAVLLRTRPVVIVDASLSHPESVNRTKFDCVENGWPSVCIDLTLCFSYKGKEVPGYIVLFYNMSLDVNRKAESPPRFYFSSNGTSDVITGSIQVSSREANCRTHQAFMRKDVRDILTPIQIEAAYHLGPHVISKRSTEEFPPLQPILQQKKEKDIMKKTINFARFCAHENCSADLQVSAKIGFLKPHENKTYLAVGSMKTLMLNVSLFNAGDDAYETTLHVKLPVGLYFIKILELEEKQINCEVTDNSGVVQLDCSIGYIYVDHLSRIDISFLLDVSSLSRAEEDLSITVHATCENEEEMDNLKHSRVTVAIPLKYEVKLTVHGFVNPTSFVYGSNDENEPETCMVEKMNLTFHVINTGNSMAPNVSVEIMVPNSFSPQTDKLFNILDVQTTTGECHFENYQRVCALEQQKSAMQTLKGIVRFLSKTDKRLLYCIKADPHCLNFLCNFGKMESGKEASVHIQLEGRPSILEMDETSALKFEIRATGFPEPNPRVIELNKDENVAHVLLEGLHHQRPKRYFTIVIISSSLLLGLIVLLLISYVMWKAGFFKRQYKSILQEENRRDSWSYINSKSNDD
ATP-binding cassette sub-family B member 6 (Homo sapiens), sequence (Q9NP58 whole entry, looked up): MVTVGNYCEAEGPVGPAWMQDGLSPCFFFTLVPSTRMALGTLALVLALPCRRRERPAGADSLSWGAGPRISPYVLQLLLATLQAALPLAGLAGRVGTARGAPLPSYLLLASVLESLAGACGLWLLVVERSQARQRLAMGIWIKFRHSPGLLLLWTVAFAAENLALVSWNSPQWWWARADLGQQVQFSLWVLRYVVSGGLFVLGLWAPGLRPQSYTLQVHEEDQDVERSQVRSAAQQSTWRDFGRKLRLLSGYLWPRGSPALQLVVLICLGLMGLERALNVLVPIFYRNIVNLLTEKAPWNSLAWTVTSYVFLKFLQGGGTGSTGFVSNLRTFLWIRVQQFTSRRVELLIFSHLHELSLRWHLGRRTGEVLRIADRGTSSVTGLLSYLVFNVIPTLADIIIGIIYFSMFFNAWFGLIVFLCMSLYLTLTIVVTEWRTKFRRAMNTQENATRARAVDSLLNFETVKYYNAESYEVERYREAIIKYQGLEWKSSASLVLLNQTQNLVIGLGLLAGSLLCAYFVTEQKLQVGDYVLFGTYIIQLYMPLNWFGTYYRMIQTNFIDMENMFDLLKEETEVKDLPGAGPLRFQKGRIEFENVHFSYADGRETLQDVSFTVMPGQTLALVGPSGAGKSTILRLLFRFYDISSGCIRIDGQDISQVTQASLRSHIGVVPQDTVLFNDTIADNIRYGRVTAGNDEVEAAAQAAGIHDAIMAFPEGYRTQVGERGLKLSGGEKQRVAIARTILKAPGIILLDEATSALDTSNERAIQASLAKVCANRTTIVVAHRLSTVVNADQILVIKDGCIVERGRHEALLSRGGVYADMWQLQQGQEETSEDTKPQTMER

As to `CC(=O)OCC(=O)[C@@]1(OC(C)=O)[C@@H](C)C[C@H]2[C@@H]3C[C@H](F)C4=CC(=O)C=C[C@]4(C)[C@@]3(F)[C@@H](O)C[C@@]21C`, the double positive events in [1] was determined as 61.9%. In test [1], the vesicle binding response was 157% (inactive). Besides, the inhibition in test [2] is -11.8% (inactive); in test [6] it was 1.66% (inactive); in [10], -2% (inactive). The superoxide response (% of plate) in test [3] was 97.6% (inactive). Besides, the aptamer binding inhibition in test [4] is -1% (inactive). In addition, the response in test [5] was 5.99% (inactive); in [7] it was -2.14% (inactive). Also, the binding (% of control) in test [8] is 103% (inactive). For the same compound, the efflux inhibition (fraction of control) in [9] is -0.015 (inactive). Besides, the differentiation response in test [11] is 4.2% (inactive).
Compound `CCCC(=O)O[C@]1(C(=O)CO)CC[C@H]2[C@@H]3CCC4=CC(=O)CC[C@]4(C)[C@H]3[C@@H](O)C[C@@]21C` had a double positive events in test [1] of 56.4%. For the same compound, the vesicle binding response in test [1] was 901% (inactive). Further, the inhibition in [2] was -8.75% (inactive); in [6] it was 14.7% (inactive); in [10], 1% (inactive). Further, the superoxide response (% of plate) in [3] was 105% (inactive). Besides, the aptamer binding inhibition in [4] was -3% (inactive). Further, the response in [5] is -0.28% (inactive); in test [7], -3.44% (inactive). Besides, in test [8], the binding (% of control) was 99.7% (inactive). Besides, in test [9], the efflux inhibition (fraction of control) was -0.2 (inactive). Further, the differentiation response in test [11] was -3.67% (inactive).
Regarding `OC(CCCN1CCCCC1)(c1ccccc1)c1ccccc1`, the double positive events in [1] is 62.8%. Moreover, the vesicle binding response in [1] was 250% (inactive). For the same compound, the figures for the inhibition in test [2], in test [6] and in test [10] were 19.1% (inactive), -8.31% (inactive) and 4% (inactive), respectively. In test [3], the superoxide response (% of plate) was 104% (inactive). The aptamer binding inhibition in test [4] was -3% (inactive). Further, the response in [5] is -0.72% (inactive); in test [7] it was 2.56% (inactive). For the same compound, the binding (% of control) in test [8] was 108% (inactive). Besides, in test [9], the efflux inhibition (fraction of control) was 0.34 (inactive). Moreover, the differentiation response in test [11] is -2.46% (inactive).
In the case of `O=C1N[C@@H](Cc2cnc[nH]2)C(=O)N2CCC[C@@H]12`, in test [1], the double positive events turned out to be 59.8%. Besides, the vesicle binding response in test [1] is 103% (inactive). Further, the inhibition in test [2] is 12.3% (inactive); in [6], -3.62% (inactive); in test [10] it was -2% (inactive). Also, the superoxide response (% of plate) in test [3] is 125% (inactive). In addition, the aptamer binding inhibition in test [4] was 2% (inactive). In addition, the figures for the response in test [5] and in test [7] were 6.03% (inactive) and 6.06% (inactive), respectively. In addition, the binding (% of control) in test [8] was 100% (inactive). In test [9], the efflux inhibition (fraction of control) was -0.07 (inactive). In addition, in test [11], the differentiation response was -7.5% (inactive).
As for `CC(=O)O[C@]1(C(C)=O)CC[C@H]2[C@@H]3C=C(C)C4=CC(=O)CC[C@]4(C)[C@H]3CC[C@@]21C`, in test [1], the double positive events turned out to be 65.3%. Moreover, the vesicle binding response in [1] is 252% (inactive). For the same compound, the inhibition in test [2] is -0.27% (inactive); in [6], 1.74% (inactive); in test [10], -2% (inactive). In addition, in [3], the superoxide response (% of plate) is 95.9% (inactive). The aptamer binding inhibition in [4] was 3% (inactive). Moreover, the results for the response in test [5] and in test [7] were -24.4% (inactive) and -0.81% (inactive), respectively. Besides, the binding (% of control) in test [8] is 101% (inactive). Further, in test [9], the efflux inhibition (fraction of control) is 0.29 (inactive). For the same compound, the differentiation response in [11] is 7.82% (inactive).
`Cc1ccc2c(c1)C(O)(CC(=O)/C=C/C=C/c1ccccc1)C(=O)N2` (centres undefined) yielded a double positive events in test [1] of 63.9%. The vesicle binding response in test [1] is 759% (inactive). For the same compound, the results for the inhibition in test [2], in [6] and in [10] were -4.6% (inactive), 4.01% (inactive) and -7% (inactive), respectively. In addition, the superoxide response (% of plate) in test [3] is 111% (inactive). Moreover, the aptamer binding inhibition in [4] was 2% (inactive). For the same compound, the response in test [5] is -0.9% (inactive); in test [7] it was -1.15% (inactive). Moreover, in test [8], the binding (% of control) is 99% (inactive). Moreover, in test [9], the efflux inhibition (fraction of control) was -0.26 (inactive). The differentiation response in [11] was 2.2% (inactive).
In test [1], `Cn1cc(CN(CCO)Cc2cccs2)c(-c2cccc(Cl)c2)n1` came in with a double positive events of 55.3%. In addition, the vesicle binding response in [1] is 159% (inactive). Also, the inhibition in test [2] is -1.79% (inactive); in test [6], -0.41% (inactive); in test [10], 5% (inactive). Also, in test [3], the superoxide response (% of plate) was 92.3% (inactive). Also, the aptamer binding inhibition in test [4] was 3% (inactive). In addition, the response was 32.8% (inactive) in test [5] and 1.36% (inactive) in test [7]. In addition, the binding (% of control) in [8] is 99.3% (inactive). Besides, the efflux inhibition (fraction of control) in test [9] is -0.06 (inactive). Further, the differentiation response in test [11] is -8.8% (inactive).
In the case of `CC(C)Cc1nc(NCCN2CCOCC2)c(C#N)c2c1COC(C)(C)C2`, the double positive events in test [1] was determined as 61.1%. Moreover, in [1], the vesicle binding response was 159% (inactive). The results for the inhibition in test [2], in [6] and in [10] were 7.4% (inactive), -18.1% (inactive) and -5% (inactive), respectively. The superoxide response (% of plate) in test [3] was 93.4% (inactive). Further, the aptamer binding inhibition in test [4] is -1% (inactive). The results for the response in test [5] and in test [7] were -20.4% (inactive) and 3.4% (inactive), respectively. The binding (% of control) in test [8] was 104% (inactive). Also, the efflux inhibition (fraction of control) in test [9] was 0.08 (inactive). For the same compound, the differentiation response in test [11] is -15.8% (inactive).
Regarding `C[C@H](NC(=O)NCCc1ccccc1)C(=O)O`, the double positive events in test [1] came to 58.1%. Moreover, the vesicle binding response in test [1] is 252% (inactive). The inhibition was 2.3% (inactive) in test [2], -3.97% (inactive) in [6] and 3% (inactive) in test [10]. In addition, the superoxide response (% of plate) in [3] is 104% (inactive). In addition, the aptamer binding inhibition in test [4] was 6% (inactive). The results for the response in test [5] and in [7] were 0.08% (inactive) and -4.57% (inactive), respectively. The binding (% of control) in test [8] was 99.1% (inactive). Moreover, the efflux inhibition (fraction of control) in test [9] was -0.13 (inactive). Moreover, in test [11], the differentiation response was 4% (inactive).
In turn, `CC(C)COc1ccc(Cc2cnc(N)nc2N)cc1` showed a double positive events in [1] of 63.9%. Further, the vesicle binding response in test [1] was 226% (inactive). Also, the inhibition in test [2] was 3.67% (inactive); in test [6], 59.5% (active); in [10], 0% (inactive). In addition, in test [3], the superoxide response (% of plate) is 97.9% (inactive). For the same compound, in test [4], the aptamer binding inhibition is 0% (inactive). Also, the response in [5] is 5.88% (inactive); in test [7] it was -3.28% (inactive). In test [8], the binding (% of control) is 95.5% (inactive). For the same compound, the efflux inhibition (fraction of control) in test [9] was 0.05 (inactive). Moreover, the differentiation response in [11] was 76% (active).
In [1], `COc1ccc(CN(CCC(c2ccc(F)cc2)C2CCOC(C)(C)C2)C(=O)c2ccco2)cc1` (centres undefined) registered a double positive events of 59.4%. Also, in test [1], the vesicle binding response is 144% (inactive). Moreover, the inhibition was -8.62% (inactive) in test [2], -11.3% (inactive) in test [6] and 3% (inactive) in test [10]. Further, the superoxide response (% of plate) in test [3] was 104% (inactive). In test [4], the aptamer binding inhibition is 5% (inactive). In addition, the response was 22.1% (inactive) in [5] and 1.03% (inactive) in [7]. For the same compound, the binding (% of control) in [8] is 101% (inactive). For the same compound, the efflux inhibition (fraction of control) in [9] was 0.12 (inactive). Further, in test [11], the differentiation response was -13.6% (inactive).
`O=C(Nc1ccccc1)c1ccccc1CCc1ccccc1` gave a double positive events in test [1] of 61.3%. The vesicle binding response in test [1] was 167% (inactive). The inhibition in [2] is 6.95% (inactive); in test [6], 9.22% (inactive); in test [10], 0% (inactive). In addition, the superoxide response (% of plate) in test [3] was 90.9% (inactive). Moreover, in test [4], the aptamer binding inhibition is 5% (inactive). The figures for the response in test [5] and in [7] were 46.6% (active) and -1.57% (inactive), respectively. Further, in test [8], the binding (% of control) is 95.3% (inactive). The efflux inhibition (fraction of control) in test [9] is -0.12 (inactive). Further, the differentiation response in [11] was -0.18% (inactive).

For the origin of these results see PubChem BioAssay.
